Calls of active or inactive are those of the source. How the source made its calls: active means hit-call score of the fitted dose curve at least 0.9, where 1 is the maximum; inactive means score below 0.9.
Columns and labels:
[1] = biological target: Bile acid receptor (Homo sapiens) (UniProt Q96RI1); assay: ATG_IR1_CIS: Attagene CIS-FACTORIAL HepG2 Assay for human Nuclear Receptor Subfamily 1 Group H Member 4 (NR1H4), IR1 submotif (AID 2282946); settings: IR1 reporter transcription, actives raise or lower the signal
Sequence of Bile acid receptor (Homo sapiens) (Q96RI1 whole entry, looked up, the tested form may be a part): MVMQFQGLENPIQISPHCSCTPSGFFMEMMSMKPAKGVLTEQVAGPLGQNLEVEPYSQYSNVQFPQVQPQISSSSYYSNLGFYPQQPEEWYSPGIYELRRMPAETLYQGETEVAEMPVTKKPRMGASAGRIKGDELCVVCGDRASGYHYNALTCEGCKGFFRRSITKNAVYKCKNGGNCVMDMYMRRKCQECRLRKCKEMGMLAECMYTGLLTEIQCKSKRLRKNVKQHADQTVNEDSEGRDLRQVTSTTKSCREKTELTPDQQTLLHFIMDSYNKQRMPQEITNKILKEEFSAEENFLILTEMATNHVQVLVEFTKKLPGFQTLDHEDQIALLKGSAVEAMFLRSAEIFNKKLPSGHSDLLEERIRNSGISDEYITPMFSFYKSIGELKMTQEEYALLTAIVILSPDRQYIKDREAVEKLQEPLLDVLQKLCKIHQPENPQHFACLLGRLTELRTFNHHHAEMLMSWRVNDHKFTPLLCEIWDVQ
In short: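 Cells (human HepG2) carry transiently transfected cis-promoter reporter transcription units. Compounds are incubated 24 h, total RNA is reverse-transcribed and amplified, and labelled fragments are resolved by capillary electrophoresis. Curves use DMSO as baseline.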

[2] = ATG_GRE_CIS: Attagene CIS-FACTORIAL HepG2 Assay for human Glucocorticoid Response Elements (GRE) (AID 2282947); settings: HepG2 GRE cis-reporter, Attagene multiplex mRNA; actives raise or lower the signal
In short: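 Assay uses human hepatoma HepG2 cells transfected with cis-promoter reporter units, exposed 24 h. mRNA from reporters detected by RT-PCR plus capillary electrophoresis; DMSO serves as negative control and baseline.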

[3] = ATG_ISRE_CIS: Attagene CIS-FACTORIAL HepG2 Assay for human Interferon Regulatory Factor 1 (IRF1) binding to an Interferon-Stimulated Response Element (ISRE) (AID 2282948); settings: HepG2 ISRE cis-reporter (Attagene), mRNA transcription readout; actives raise or lower the signal
In short: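 Transfected HepG2 (multiple reporter transcription units, cis elements) dosed 24 h. RNA → oligo(dT) RT → PCR → 6-FAM primer extension → HpaI → CE. DMSO = negative control/baseline.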

[4] = ATG_M_32_CIS: Attagene CIS-FACTORIAL HepG2 Assay for M32 Transcription Factor (Internal Marker) (AID 2282949); settings: HepG2 Attagene cis-factorial M32 reporter, mRNA; actives raise or lower the signal;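 further: background control marker of the multiplexed CIS panel rather than a real target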
In short: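 Following 24 h chemical exposure of HepG2 cells transiently expressing cis-promoter reporter constructs, reporter transcript levels were determined by RT-PCR with fluorescent labelling and capillary electrophoresis, then fitted bidirectionally against DMSO.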

[5] = ATG_M_06_CIS: Attagene CIS-FACTORIAL HepG2 Assay for M06 Transcription Factor (Internal Marker) (AID 2282950); settings: HepG2 Attagene CIS-FACTORIAL M06 internal marker reporter; actives raise or lower the signal
In short: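 Internal background marker within multiplexed cis-reporter HepG2 system. Cells transiently transfected, dosed 24 h; reporter mRNA measured by RT-PCR, HpaI digestion and capillary electrophoresis. Bidirectional fit relative to DMSO.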

[6] = biological target: Hypoxia-inducible factor 1-alpha (Homo sapiens) (UniProt Q16665); assay: ATG_HIF1a_CIS: Attagene CIS-FACTORIAL HepG2 Assay for human Hypoxia Inducible Factor 1 (HIF1A) (AID 2282951); settings: HepG2 Attagene cis-factorial HIF1a reporter transcription; actives raise or lower the signal
Sequence of Hypoxia-inducible factor 1-alpha (Homo sapiens) (Q16665 whole entry, looked up): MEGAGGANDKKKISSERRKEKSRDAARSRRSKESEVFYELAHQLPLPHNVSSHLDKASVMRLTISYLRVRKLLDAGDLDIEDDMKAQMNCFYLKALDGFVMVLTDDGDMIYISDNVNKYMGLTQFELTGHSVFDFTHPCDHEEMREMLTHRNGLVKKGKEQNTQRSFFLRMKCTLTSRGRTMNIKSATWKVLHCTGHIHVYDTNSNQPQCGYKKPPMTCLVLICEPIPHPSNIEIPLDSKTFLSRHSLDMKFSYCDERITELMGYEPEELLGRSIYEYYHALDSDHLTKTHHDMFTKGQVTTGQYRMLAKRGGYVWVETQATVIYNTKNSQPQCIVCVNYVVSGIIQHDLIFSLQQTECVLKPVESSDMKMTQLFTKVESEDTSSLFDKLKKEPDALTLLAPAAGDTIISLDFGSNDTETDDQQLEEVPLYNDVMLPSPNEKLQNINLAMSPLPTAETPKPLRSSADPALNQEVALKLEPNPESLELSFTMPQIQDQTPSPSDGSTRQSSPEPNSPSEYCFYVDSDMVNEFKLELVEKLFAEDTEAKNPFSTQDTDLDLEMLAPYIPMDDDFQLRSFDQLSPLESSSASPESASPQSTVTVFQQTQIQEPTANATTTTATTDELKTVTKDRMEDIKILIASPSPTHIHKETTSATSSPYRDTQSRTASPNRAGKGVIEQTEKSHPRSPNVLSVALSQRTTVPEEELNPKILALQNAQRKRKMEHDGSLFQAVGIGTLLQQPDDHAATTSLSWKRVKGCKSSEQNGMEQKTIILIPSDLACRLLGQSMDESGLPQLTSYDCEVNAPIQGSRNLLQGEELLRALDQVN
In short: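 Measures endogenous transcription-factor activity through cis-regulated reporter mRNA in HepG2. Cells dosed 24 h; transcripts quantified by RT-PCR with 6-FAM-labelled products separated by capillary electrophoresis; DMSO serves as negative control.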

[7] = biological target: Hepatocyte nuclear factor 6 (Homo sapiens) (UniProt Q9UBC0); assay: ATG_HNF6_CIS: Attagene CIS-FACTORIAL HepG2 Assay for human Hepatocyte Nuclear Factor 6 (HNF6) (AID 2282952); settings: HepG2 Attagene cis-factorial HNF6 reporter transcription; actives raise or lower the signal
Sequence of Hepatocyte nuclear factor 6 (Homo sapiens) (Q9UBC0 whole entry, looked up): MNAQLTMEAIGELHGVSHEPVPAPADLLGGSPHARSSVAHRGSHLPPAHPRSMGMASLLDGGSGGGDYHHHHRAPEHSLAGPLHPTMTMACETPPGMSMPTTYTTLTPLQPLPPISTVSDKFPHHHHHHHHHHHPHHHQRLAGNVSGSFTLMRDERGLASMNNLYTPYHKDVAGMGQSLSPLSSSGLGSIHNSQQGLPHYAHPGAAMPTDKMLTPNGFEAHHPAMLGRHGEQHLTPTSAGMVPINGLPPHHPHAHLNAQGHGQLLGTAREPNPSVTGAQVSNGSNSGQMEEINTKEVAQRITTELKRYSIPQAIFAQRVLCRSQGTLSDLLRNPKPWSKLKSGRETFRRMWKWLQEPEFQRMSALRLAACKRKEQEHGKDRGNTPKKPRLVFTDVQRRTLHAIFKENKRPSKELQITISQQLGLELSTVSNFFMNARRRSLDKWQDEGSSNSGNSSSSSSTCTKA
In short: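 HepG2, transient MRTU transfection (cis promoters); 24 h chemical exposure; total RNA → oligo(dT) RT → PCR → 6-FAM labelling → HpaI cut → CE; bidirectional fit vs DMSO.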

[8] = biological target: Heat shock factor protein 1 (Homo sapiens) (UniProt Q00613); assay: ATG_HSE_CIS: Attagene CIS-FACTORIAL HepG2 Assay for human Heat Shock Transcription Factor 1 (HSE) (AID 2282953); settings: HepG2 HSE cis-reporter, Attagene RNA transcription; actives raise or lower the signal
Sequence of Heat shock factor protein 1 (Homo sapiens) (Q00613 whole entry, looked up): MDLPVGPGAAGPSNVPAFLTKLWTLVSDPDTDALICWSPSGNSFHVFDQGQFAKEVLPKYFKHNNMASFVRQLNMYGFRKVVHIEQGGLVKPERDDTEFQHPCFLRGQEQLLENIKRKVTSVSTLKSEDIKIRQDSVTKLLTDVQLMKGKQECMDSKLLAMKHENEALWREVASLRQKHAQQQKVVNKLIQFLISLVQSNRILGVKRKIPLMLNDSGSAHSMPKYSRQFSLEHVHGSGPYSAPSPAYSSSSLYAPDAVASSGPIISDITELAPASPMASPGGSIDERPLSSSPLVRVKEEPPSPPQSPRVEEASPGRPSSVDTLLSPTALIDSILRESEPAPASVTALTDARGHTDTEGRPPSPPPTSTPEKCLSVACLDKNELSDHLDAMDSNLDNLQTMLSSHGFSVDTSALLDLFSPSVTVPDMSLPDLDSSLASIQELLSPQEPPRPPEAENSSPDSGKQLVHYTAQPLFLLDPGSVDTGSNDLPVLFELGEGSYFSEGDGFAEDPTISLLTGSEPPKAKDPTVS
In short: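 HepG2 cells transfected with cis-promoter reporter units sensing endogenous transcription factor activity; reporter mRNA quantified 24 h post-dose by RT-PCR and capillary electrophoresis of 6-FAM-labelled products. Bidirectional fitting against DMSO.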

[9] = ATG_MRE_CIS: Attagene CIS-FACTORIAL HepG2 Assay for human Metal Responsive Element (MRE) (AID 2282954); settings: HepG2 MRE cis-reporter transcription, Attagene multiplex; actives raise or lower the signal
In short: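 After a 24 h chemical exposure, transiently transfected HepG2 cells yield RNA whose reporter sequences are amplified, FAM-labelled and sized by capillary electrophoresis. Curves are fitted bidirectionally relative to DMSO.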

[10] = biological target: Paired box protein Pax-6 (Homo sapiens) (UniProt P26367); assay: ATG_Pax6_CIS: Attagene CIS-FACTORIAL HepG2 Assay for human Paired Box 6 (PAX6) (AID 2282956); settings: HepG2 CIS-FACTORIAL PAX6 reporter transcription, RNA readout; actives raise or lower the signal
Sequence of Paired box protein Pax-6 (Homo sapiens) (P26367 whole entry, looked up): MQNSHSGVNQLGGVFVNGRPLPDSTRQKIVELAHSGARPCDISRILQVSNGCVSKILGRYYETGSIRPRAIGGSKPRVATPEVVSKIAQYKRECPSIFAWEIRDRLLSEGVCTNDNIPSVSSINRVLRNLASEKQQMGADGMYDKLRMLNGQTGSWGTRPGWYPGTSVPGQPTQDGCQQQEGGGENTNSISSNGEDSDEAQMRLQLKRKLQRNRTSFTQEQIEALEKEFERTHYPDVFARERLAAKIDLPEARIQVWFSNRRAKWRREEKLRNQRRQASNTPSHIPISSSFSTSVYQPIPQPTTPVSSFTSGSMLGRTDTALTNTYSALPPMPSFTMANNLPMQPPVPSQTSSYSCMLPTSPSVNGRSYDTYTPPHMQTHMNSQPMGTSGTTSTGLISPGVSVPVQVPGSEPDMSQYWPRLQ
In short: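 Transient MRTU transfection of HepG2 → compound exposure 24 h → TriZol RNA, oligo(dT) RT → PCR, 6-FAM primer extension, HpaI cut → capillary electrophoresis; activity fitted both directions against DMSO.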

[11] = ATG_PXRE_CIS: Attagene CIS-FACTORIAL HepG2 Assay for human Pregnane X Receptor Element (PXRE) (AID 2282957); settings: HepG2 Attagene CIS-FACTORIAL PXRE reporter, mRNA; actives raise or lower the signal
In short: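 Transfect HepG2 with MRTUs (cis promoter elements); dose chemical, incubate 24 h; isolate RNA, RT with oligo(dT), PCR, 6-FAM label, HpaI cut, CE. Gain/loss fit vs DMSO.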

[12] = ATG_RORE_CIS: Attagene CIS-FACTORIAL HepG2 Assay for human RAR-related Orphan Receptor Element (RORE) (AID 2282959); settings: HepG2 Attagene cis-factorial RORE reporter, mRNA; actives raise or lower the signal
In short: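 Cells were HepG2 carrying transfected cis-regulated reporter constructs, dosed for 24 hours. Total RNA was reverse-transcribed and reporter cDNA amplified, fluorescently labeled and sized by capillary electrophoresis. Activity was fitted bidirectionally relative to DMSO.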

[13] = ATG_Sox_CIS: Attagene CIS-FACTORIAL HepG2 Assay for human SRY-box transcription factor (SOX) (AID 2282960); settings: HepG2 Attagene cis-factorial SOX reporter, mRNA; actives raise or lower the signal
In short: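 Transient MRTU transfection of HepG2; 24 h compound incubation; TriZol RNA, oligo(dT) RT, PCR, 6-FAM primer extension, HpaI cut, CE. Bidirectional fit, DMSO = baseline.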

[14] = biological target: Transcription factor Sp1 (Homo sapiens) (UniProt P08047); assay: ATG_Sp1_CIS: Attagene CIS-FACTORIAL HepG2 Assay for human Specificity Protein 1 (Sp1) (AID 2282961); settings: HepG2 Sp1 cis-reporter transcription, actives raise or lower the signal
Sequence of Transcription factor Sp1 (Homo sapiens) (P08047 whole entry, looked up): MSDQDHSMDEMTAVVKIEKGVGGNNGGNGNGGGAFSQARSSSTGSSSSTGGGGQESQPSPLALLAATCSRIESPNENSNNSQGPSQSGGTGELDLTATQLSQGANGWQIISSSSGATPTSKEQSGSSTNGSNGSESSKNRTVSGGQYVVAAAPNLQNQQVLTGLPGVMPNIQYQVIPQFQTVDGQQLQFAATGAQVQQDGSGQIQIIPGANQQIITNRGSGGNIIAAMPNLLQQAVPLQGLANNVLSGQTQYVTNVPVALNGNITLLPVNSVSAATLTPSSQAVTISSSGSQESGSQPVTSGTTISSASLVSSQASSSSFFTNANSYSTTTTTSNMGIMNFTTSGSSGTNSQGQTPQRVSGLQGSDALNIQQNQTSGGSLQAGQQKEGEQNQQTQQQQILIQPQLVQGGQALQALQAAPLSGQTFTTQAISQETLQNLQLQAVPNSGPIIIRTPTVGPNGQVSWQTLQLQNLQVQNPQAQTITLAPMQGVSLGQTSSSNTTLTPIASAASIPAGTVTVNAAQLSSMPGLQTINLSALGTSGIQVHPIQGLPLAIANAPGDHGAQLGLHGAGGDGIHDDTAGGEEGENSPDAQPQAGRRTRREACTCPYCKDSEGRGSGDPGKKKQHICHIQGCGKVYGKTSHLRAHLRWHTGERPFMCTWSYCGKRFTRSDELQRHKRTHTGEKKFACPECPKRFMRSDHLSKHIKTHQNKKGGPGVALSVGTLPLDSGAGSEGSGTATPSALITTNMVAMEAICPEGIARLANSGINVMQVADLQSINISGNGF
In short: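 Endogenous Sp1 activity was gauged in human liver HepG2 cells bearing transfected reporter units under a cis-regulating promoter. After 24 h dosing, reporter mRNA was quantified by RT-PCR with capillary electrophoresis, and activity fitted bidirectionally versus DMSO.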

[15] = ATG_SREBP_CIS: Attagene CIS-FACTORIAL HepG2 Assay for human Sterol Regulatory Element Binding (SREBP) (AID 2282962); settings: HepG2 Attagene cis-factorial SREBP reporter, mRNA; actives raise or lower the signal
In short: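 Transfected HepG2 (cis-regulated reporter library, endogenous TFs) → compound 24 h → total RNA → oligo(dT) RT → reporter-specific PCR → FAM primer extension, HpaI cut → CE fluorescence. Fit bidirectional vs DMSO.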

[16] = biological target: Signal transducer and activator of transcription 3 (Homo sapiens) (UniProt P40763); assay: ATG_STAT3_CIS: Attagene CIS-FACTORIAL HepG2 Assay for human Signal Transducer and Activator of Transcription 3 (STAT3) (AID 2282963); settings: HepG2, Attagene cis-factorial STAT3 reporter transcription; actives raise or lower the signal
Sequence of Signal transducer and activator of transcription 3 (Homo sapiens) (P40763 whole entry, looked up): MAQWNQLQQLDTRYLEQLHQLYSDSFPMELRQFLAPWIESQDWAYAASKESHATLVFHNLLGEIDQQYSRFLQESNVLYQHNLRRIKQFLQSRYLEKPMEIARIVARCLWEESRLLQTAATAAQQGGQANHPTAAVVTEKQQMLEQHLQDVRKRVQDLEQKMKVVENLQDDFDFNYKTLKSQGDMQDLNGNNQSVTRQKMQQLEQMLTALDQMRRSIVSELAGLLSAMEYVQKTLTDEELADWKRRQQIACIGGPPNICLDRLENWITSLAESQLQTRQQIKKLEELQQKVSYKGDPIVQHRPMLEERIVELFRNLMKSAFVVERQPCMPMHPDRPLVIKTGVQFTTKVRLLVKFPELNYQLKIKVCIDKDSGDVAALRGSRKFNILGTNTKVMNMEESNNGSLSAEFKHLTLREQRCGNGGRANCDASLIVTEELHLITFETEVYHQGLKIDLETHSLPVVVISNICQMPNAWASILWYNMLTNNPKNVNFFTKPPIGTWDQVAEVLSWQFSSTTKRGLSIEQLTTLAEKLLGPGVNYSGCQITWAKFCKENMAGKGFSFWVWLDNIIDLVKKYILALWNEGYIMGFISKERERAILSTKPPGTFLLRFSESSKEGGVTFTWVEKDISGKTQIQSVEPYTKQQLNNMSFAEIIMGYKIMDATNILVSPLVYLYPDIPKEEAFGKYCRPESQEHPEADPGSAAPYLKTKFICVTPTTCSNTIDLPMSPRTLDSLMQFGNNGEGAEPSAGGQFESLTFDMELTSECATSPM
In short: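 After a 24 h compound incubation, total RNA from MRTU-transfected HepG2 cells was converted to cDNA and reporter sequences PCR-amplified, labelled and profiled by capillary electrophoresis. Gain and loss of signal were referenced to DMSO.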

[17] = ATG_TA_CIS: Attagene CIS-FACTORIAL HepG2 Assay for human TA Basal Promoter (AID 2282964); settings: HepG2 Attagene CIS-factorial TA basal promoter reporter; actives raise or lower the signal
In short: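 HepG2 cells transiently transfected with multiple reporter units under cis promoter elements, reporting endogenous transcription factor activity; this endpoint tracks the TA basal promoter as background control. Reporter mRNA after 24 h dosing measured by RT-PCR/capillary electrophoresis; bidirectional fits versus DMSO.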

[18] = ATG_TCF_b_cat_CIS: Attagene CIS-FACTORIAL HepG2 Assay for human T-Cell-Factor with beta-catenin (TCF/b-cat) (AID 2282965); settings: HepG2 TCF/beta-catenin cis-reporter transcription, actives raise or lower the signal
In short: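 Endogenous transcription factor activity is captured through cis-promoter reporter constructs transiently introduced into human HepG2 liver cells. Induced reporter mRNA is measured after 24 h and fitted bidirectionally relative to DMSO.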

[19] = ATG_PBREM_CIS: Attagene CIS-FACTORIAL HepG2 Assay for human Phenobarbital-responsive Enhancer Module (PBREM) (AID 2282955); settings: HepG2 PBREM cis-reporter, Attagene multiplexed transcription; actives raise or lower the signal
In short: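 Fluorescence of labelled reporter cDNA fragments, resolved by capillary electrophoresis, gives mRNA induction in transfected HepG2 cells treated for 24 h; DMSO serves as negative control and baseline.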

[20] = ATG_PPRE_CIS: Attagene CIS-FACTORIAL HepG2 Assay for human Peroxisome Proliferator-activated Response Element (PPRE) (AID 2282958); settings: HepG2 PPRE cis-element reporter, Attagene transcription factor profiling; actives raise or lower the signal
In short: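 Cells are first transfected transiently with the multiplexed reporter library, then dosed for 24 h. Total RNA is reverse-transcribed, amplified, fluorescently end-labeled and HpaI-cut before capillary electrophoresis; activity is fitted bidirectionally against DMSO controls.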

Measured: AC50

Cc1ccc2n[nH]nc2c1
not listed: [19] | [20]
inactive: all other assays above

O=C(Nc1ccccc1)c1cc([N+](=O)[O-])ccc1Cl
active: [3] 38.3 µM | [6] 24.1 µM | [9] 18.5 µM | [10] 32.8 µM | [11] 2.97 µM | [13] 40.5 µM
not listed: [8]
inactive: all other assays above

Cc1ccc(C=O)cc1
not listed: [13] | [19] | [20]
inactive: all other assays above

N#Cc1ccc(CC(=NNC(=O)Nc2ccc(OC(F)(F)F)cc2)c2cccc(C(F)(F)F)c2)cc1
not listed: [20]
inactive: all other assays above

CC(C#N)(CCC(=O)O)N=NC(C)(C#N)CCC(=O)O (stereo unspecified)
active: [11] 26.2 µM
not listed: [20]
inactive: all other assays above

CCCCCCCCCCCCSC
active: [11] 27.3 µM
inactive: all other assays above

CC(C)OP(=O)(CP(=O)(OC(C)C)OC(C)C)OC(C)C
not listed: [11]
inactive: all other assays above

Reference: PubChem BioAssay (EPA / NIEHS)
